Compound activity deposited in PubChem by several laboratories.
Gli-Sufu antag: antagonists of Gli-Sufu signaling; Sufu-KO-LIGHT fibroblasts, Gli luciferase reporter luminescence; inhibition, % at 5 µM; hit rate 0.74% among 340,000; AID 588413;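 active = inhibition above about 55%, limit read from the data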;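 also: 0% = DMSO-treated cells and 100% = wells with medium but no cells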
CSC inhib: cancer stem cell inhibition | cancer stem cell-like cells viability, luminescence | inhibition, % at 7.5 µM | hit rate 1.1% among 300,000 | AID 2717; in the data active = inhibition above about 75%; inconclusive = no clear call, values can overlap the other calls; tested in HMLE shEcad cells
Jurkat NFkB inh: inhibitors of the PMA/ionomycin-induced NF-kB reporter in Jurkat cells. PMA/ionomycin-induced NF-kB luciferase reporter, luminescence. inhibition, % at 4 µM. hit rate 0.53% among 330,000. AID 435003; in the data active = inhibition above about 50%
697 NFkB inh: inhibitors of the PMA/ionomycin-induced NF-kB reporter in 697 B cells. 697 B-cell NF-kB luciferase reporter, 16 h. inhibition, % at 4 µM. hit rate 0.33% among 330,000. AID 435022; in the data active = inhibition above about 35%
Mdm2 MdmX PPI: human Mdm2/MdmX binding inhibition; O15151+Q00987; SaOS-2 split-luciferase Mdm2/MdmX complementation, luminescence; inhibition, % at 8 µM; hit rate 3% among 330,000; AID 485346;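 active = inhibition of at least 50% at 8 µM in the primary screen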
aSyn UTR inh: MLPCN primary screen, SNCA 5' untranslated region; AID 1813; inhibition, % (tested at 7.5 µM); hit rate 0.82% among 300,000; alpha-synuclein 5'UTR reporter, inhibitor activity; in the data active = inhibition above about 60%; inconclusive = no clear call, values can overlap the other calls;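 also: H4 neuroglioblastoma cells stably carrying SNCA 5'UTR luciferase fusion; 0% = DMSO wells and 100% = positive control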
Mdm2 MdmX conf: human Mdm2/MdmX binding inhibition, confirmed; shares compounds with Mdm2 MdmX PPI; luminescent assay; inhibition, % at 8 µM; hit rate 55% among 10,000; AID 489028; in the data active = inhibition above about 40%
Full FLuc ctr: inhibits full-length luciferase, flagging false Mdm2/MdmX hits. shares compounds with Mdm2 MdmX PPI. SaOS-2 full-length luciferase counterscreen, luminescence. inhibition, % at 8 µM. hit rate 77% among 6,200;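 active = mean inhibition at 8 µM reaching about 37%, which flags the compound as non-specific, limit read from the data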;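 also: p53-null SaOS-2 cells with luciferase driven by a doxycycline-inducible promoter; compound on cells about two nights before reading with doxycycline added after day one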
An asterisk follows results filed as active; ? = inconclusive; · = no result given. In the library only some 4.5% were active in any assay of this set; here they are far more common.

SMILES	Gli-Sufu antag	CSC inhib	Jurkat NFkB inh	697 NFkB inh	Mdm2 MdmX PPI	aSyn UTR inh	Mdm2 MdmX conf	Full FLuc ctr
CCOC(=O)C(=O)N1CCC(C(=O)OCC)CC1	6.9	5.3	10.7	-2.0	-19.1	-14.7	·	·
CCOc1cc(N2CCOCC2)c(OCC)cc1NC(=O)CN1C(=O)NC(Cc2ccccc2)C1=O (centres undefined)	4.3	8.9	2.0	18.0	15.0	14.2	·	·
COc1cccc(-c2ccc(C#N)c(OC(=O)c3ccc(Cl)cc3)n2)c1	21.0	-3.9	6.9	6.7	-0.7	20.1	·	·
Cc1nn(-c2ccc3ccccc3c2)c(=O)c2ccccc12	-81.1	-3.3	-77.8	-104.7	-102.6	-183.0	·	·
COc1cc2c3nnc(-c4ccc(F)cc4)c-3cn(Cc3ccc(C)cc3)c2cc1OC	11.6	-1.2	6.4	-25.2	78.2*	4.1	72.3*	68.2*
Cc1cccc2sc(N(CCN(C)C)C(=O)/C=C/c3cccs3)nc12	7.1	35.7	17.8	6.0	62.6*	-21.3	31.4	·
COc1ccc(C(=O)NC2CCCCCC2)cc1S(=O)(=O)N1CCCc2ccccc21	9.6	30.3	-13.6	-34.5	8.3	-6.7	·	·
O=C(CSc1ccc2nnc(-c3ccc(Cl)cc3)n2n1)N1CCCc2ccccc21	23.3	-0.2	11.4	-0.7	84.0*	6.3	35.2	90.0*
Cc1nn(C(C)(C)C)c(OC(=O)C2CCCC2)c1S(=O)(=O)c1ccccc1	3.5	·	·	·	·	-44.0	·	·
Cn1ccnc1/C(=N\NC(=O)c1ccccc1)c1cccc([N+](=O)[O-])c1	-9.9	-6.4	-12.9	14.7	2.4	12.6	·	·
CCOC(=O)N1CCN(C(=O)Cn2ncn3nc(-c4cccs4)cc3c2=O)CC1	8.7	-7.0	-8.3	5.1	-4.5	12.9	·	·
O=c1[nH]c2cc3c(cc2cc1C(c1nnnn1Cc1ccccc1)N1CCCCCC1)OCCO3 (centres undefined)	2.6	9.0	-2.4	20.5	0.4	-12.6	·	·
CC1CCC(NC(=O)C(C)N2C(=O)C3CCCCC3C2=O)CC1 (centres undefined)	-10.2	-7.1	-3.4	-4.1	3.8	·	·	·
CCOC(=O)C1=CN(c2cccc(F)c2)C=C(C(=O)OCC)C1c1cc(OC)c(O)c([N+](=O)[O-])c1	3.3	·	11.2	-7.1	26.8	39.1	·	·
CCC(=O)N1CCN(c2ccc(Cl)cc2NC(=O)c2ccc([N+](=O)[O-])o2)CC1	5.5	28.2	7.3	5.5	38.9	-58.5	·	·
Cc1ccc(Nc2nc3nonc3[nH]c2=O)cc1Cl	-1.1	2.4	-5.3	-1.8	76.0*	-72.1	80.1*	72.0*
COc1ccccc1C(=O)NCC(c1cccs1)N1CCc2ccccc21 (centres undefined)	4.0	-0.8	-1.3	-1.9	35.8	10.1	·	·
CCCCc1ccc(C2C3=C(CC(C)(C)CC3=O)NC3=C2C(=O)c2ccccc23)cc1 (centres undefined)	3.5	25.8	8.6	0.1	55.1*	-10.2	22.6	·
CCOC(=O)c1c(NC(=S)NCCc2ccccc2)sc2c1CC(C(C)C)OC2 (centres undefined)	1.2	45.7	-7.5	-15.6	51.2*	-23.5	3.1	·
O=C(CN1c2ccccc2Sc2ccccc21)NNC(=S)Nc1ccc(Cl)cc1Cl	8.1	?	12.9	5.3	66.2*	30.1	6.5	·
Cc1ccc2c(c1)N=C(c1ccccc1)CC(C(Cl)Cl)=N2	-0.9	20.0	-142.6	-245.5	-131.6	-74.2	·	·
CCN(CC)S(=O)(=O)c1ccc(-c2nnc(SCC(=O)N3CCc4ccccc43)o2)cc1	3.3	-6.0	-1.3	2.3	74.7*	24.7	-11.4	·
COc1ccc(-c2csc(/C(C#N)=C\c3ccc(O)c([N+](=O)[O-])c3)n2)cc1OC	32.8	44.7	-9.3	-14.1	53.2*	-5.2	47.3*	62.0*
Cc1ccccc1OCC(=O)Nc1ccccc1N1CCOCC1	-5.5	16.7	-41.4	-87.2	50.3*	25.2	8.3	·
CCCNC(=O)c1ccccc1NC(=O)c1ccc2c(c1)NC(=O)C(C)S2 (centres undefined)	-1.9	44.6	49.1	-21.6	53.3*	-96.1	67.8*	72.3*
SMILES	Gli-Sufu antag	CSC inhib	Jurkat NFkB inh	697 NFkB inh	Mdm2 MdmX PPI	aSyn UTR inh	Mdm2 MdmX conf	Full FLuc ctr
CCC(=O)c1ccc(OCC(=O)OCC(=O)NCC2CCCO2)cc1 (centres undefined)	-7.2	·	2.3	1.1	-11.6	5.9	·	·
COC(=O)[C@@]12CCCCN1[C@H](c1ccc(-c3ccc(Cl)c(Cl)c3)c(OC)c1)[C@@H]1C(=O)N(C)C(=O)[C@@H]12	-4.3	·	·	·	·	·	·	·
CN1CCN(c2nc(-c3ccc(C(C)(C)C)cc3)nc3ccccc23)CC1	2.2	38.3	-135.9	-243.7	50.3*	-4.9	48.0*	172.8*
CCn1c(SCC(=O)NC2CCCCC2)nnc1-c1cccnc1	-9.2	-5.0	13.9	29.6	32.8	-20.1	·	·
O=C(O)c1ccccc1CSc1ccccn1	1.1	5.0	-12.4	14.2	-12.9	6.5	·	·
COc1ccc(-c2oc3cc(OC)c(O)c(OC)c3c(=O)c2OC)cc1O	2.2	-0.2	-3.6	15.1	63.8*	65.0*	41.6*	28.4
Cc1csc(CNc2ncnc3ccc(-c4ccoc4)cc23)c1	-46.5	-4.5	20.9	-34.5	76.1*	·	73.8*	53.7*
CC1(C)CC(=O)C2=C(C1)OC(N)=C(C#N)C2C1CC=CCC1 (centres undefined)	-4.2	7.6	0.2	-15.6	-21.9	3.7	·	·
CCc1cc2c(COC(=O)CCNS(=O)(=O)c3cccc(C(F)(F)F)c3)cc(=O)oc2cc1O	1.1	30.2	-2.9	-4.0	82.7*	·	-11.5	·
CCOC(=O)CN(C(=O)c1ccccc1[N+](=O)[O-])C(C)(C)C	3.3	-7.5	-9.5	11.5	23.0	-3.8	·	·
O=C(NC(=S)Nc1cc(-c2nc3ccccc3[nH]2)ccc1Cl)c1ccc2c(c1)OCO2	·	94.1*	4.0	-76.7	100.5*	-48.6	70.8*	70.3*
Cc1cc(-c2nnc3n2N=C(c2ccccc2Br)CS3)n[nH]1	30.9	2.0	-5.4	10.8	24.3	5.5	·	·
O=C(NNC(=O)c1cc(-c2ccc(Cl)cc2Cl)nc2ccccc12)Nc1ccccc1	1.1	-10.8	8.9	1.0	63.9*	-1.7	37.5	·
CCOc1ccc(NC(=O)c2ccc(-n3cccn3)nc2)cc1	-6.7	-1.9	-9.0	17.3	-32.8	-27.9	·	·
C=CCn1c(SCc2c(C)noc2C)nc2sc(C)c(C)c2c1=O	13.2	59.5	22.7	-26.9	56.2*	18.2	60.3*	49.4*
Cc1ccc(-n2cc(CN3CCC(CO)(Cc4cccc(C(F)(F)F)c4)CC3)cn2)cc1	29.6	61.0	-1.3	-25.3	83.6*	1.2	48.1*	69.2*
CN(Cc1ccccc1)C(=O)C1CCCN(Cc2cccc(Cl)c2)C1 (centres undefined)	-2.0	3.8	-0.1	13.9	-2.3	-0.4	·	·
